KB-3-1 tox: KB-3-1 parental cell cytotoxicity | actives 1.4% (n = 400,000) | KB-3-1 viability, CellTiter-Glo ATP luminescence, 72 h | Potency, µM (top dose mostly 46.1 µM), usual class: cytotoxic | AID 1347075; note: % is set by controls: 0 for no effect and ±100 for the full control effect; nearly all actives have a fitted effect of over 60% in size
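Using CellTiter-Glo luminescence, growth of non-resistant KB-3-1 adenocarcinoma cells is assessed 72 h after pin-tool compound addition at 37 °C. Normalized responses across the concentration series yield fitted curves.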
TGFb inhibitor: inhibitors of TGF-b signaling; HepG2 CAGA-GFP TGF-b/SMAD3 reporter, GFP fluorescence, 18 h; TGF-beta stimulated, 500 pg/mL final; Potency, µM (doses to about 46.1 µM), inactives show at the top dose activity, negative = inhibition, hits mostly inhibitors; actives 1.2% (n = 410,000); AID 588855; note: % is set by controls: 0 for no effect and ±100 for the full control effect; nearly all actives have a fitted effect of over 65% in size
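Inhibition was scored as loss of TGF-beta-induced (500 pg/mL final, 18 hours, 37 degrees C) GFP in HEPG2 cells carrying a CAGA-GFP reporter, in DMEM with 1% FBS. Well GFP was summed per cell; Activity was normalised to unstimulated and stimulated DMSO wells, then concentration-response fitting.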
HepG2 viability: HepG2 cytotoxicity, counter-screen for TGF-b inhibitors; HepG2 CAGA-GFP viability, ATP luminescence, 18 h; Potency, µM (doses to about 46.1 µM), for inactives: at the highest dose activity change, negative = cytotoxicity, actives largely listed as cytotoxic; actives 0.76% (n = 410,000)
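CellTiter-Glo luminescence gave cytotoxicity after 18 hours at 37 degrees C. The cells were HepG2 CAGA-GFP in 1% FBS DMEM, stimulated with 500 pg/mL TGF-beta after compound addition. %Activity was normalised to no-cell wells (complete cell-killing) and DMSO (no toxicity), and curves were fitted and classified.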
ATXN2 expr inh: ATXN2 expression inhibition; HEK-293 ATXN2-luciferase reporter, luminescence, 24 h; Potency, µM (highest dose often 57 µM), for the others: at the top dose activity change, negative = inhibition, hits mostly inhibitors; actives 0.72% (n = 360,000); note: % is set by controls: 0 for no effect and ±100 for the full control effect; nearly all actives have a fitted effect of over 55% in size
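qHTS (up to 57 uM final) was run with 24 h compound exposure of reporter cells at 37 °C. Each well was multiplexed: SteadyGlo luminescence measured ATXN2-luciferase expression after a fluorogenic Gly-Phe-AFC viability readout (25 uM final).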
S2 tox: viability counter-screen for ATXN expression inhibitors; actives 0.49% (n = 400,000); Potency, µM (series often up to 56.7 µM), most hits filed as cytotoxic; AID 651635; S2 cells (HEK-293 line with an ATXN2-luciferase reporter) viability, CellTiter-Fluor protease fluorescence, 24 h; note: nearly all actives have a fitted effect of over 40% in size
KB-V1 MDR tox: KB-V1 MDR subline cytotoxicity | KB-V1 MDR cells viability, CellTiter-Glo, 72 h | Potency, µM (highest dose often 46.1 µM), hits mostly cytotoxic | actives 3.4% (n = 400,000) | AID 1347076; note: % is set by controls: 0 for no effect and ±100 for the full control effect; nearly all actives have a fitted effect of over 60% in size
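Cells of the MDR subline KB-V1 are plated, dosed with compound at multiple concentrations, and incubated 72 h at 37 degrees C; CellTiter-Glo is then added and luminescence read after 10 min.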
Numbers without * were called inactive. Sampled rows, rich in hits. Any-hit rate of the full collection: about 5.9%. Calls come from the whole dose curve; as a rule, active = well fitted curve in the direction sought with a large enough effect; inconclusive = small, poorly fitted or top-dose-only effect, or another doubt; inactive = no such curve, though single readings can be large; an effect the other way counts as inactive or inconclusive. Potency is the fitted concentration of half-maximal effect.

How did Cc1ccc(C(=O)NCCc2nnc3n2CCN(Cc2ccnc4ccccc24)CC3)c(C)c1 do in these assays?
S2 tox: inactive

Results for COc1ccc(CN2C(=O)c3ccccc3C2C(=O)NC2CCC(C)CC2)c(OC)c1 (centres undefined) ?
KB-3-1 tox: inactive; TGFb inhibitor: 8%; HepG2 viability: 0%; ATXN2 expr inh: -8%; S2 tox: inconclusive; KB-V1 MDR tox: inconclusive

Results for CC1(C)C(N(O)C(=O)Nc2ccc(Cl)cc2)N(c2ccc(Cl)cc2)C(=O)N1CC(=O)NN=CC=Cc1ccc([N+](=O)[O-])o1 (centres undefined) ?
ATXN2 expr inh: 34µM*

What do the screens show for `N#Cc1ccccc1NC(=O)C1SC(=Nc2ccccc2)C(C(=O)Nc2ccc(Cl)cc2)=C1N` (centres undefined)?
KB-3-1 tox: 5.2µM*; TGFb inhibitor: inconclusive; HepG2 viability: -97%; ATXN2 expr inh: inconclusive; S2 tox: inactive; KB-V1 MDR tox: 6.5µM*

Results for COc1nc(N)nc(NC(=O)c2cccs2)c1N=O ?
KB-3-1 tox: inactive; TGFb inhibitor: inconclusive; HepG2 viability: 13µM*; ATXN2 expr inh: 2%; S2 tox: inconclusive; KB-V1 MDR tox: inactive

How did COC(=O)CN(c1ccc(OC)cc1)S(=O)(=O)c1ccc(OC)c(OC)c1 do in these assays?
KB-3-1 tox: inactive; TGFb inhibitor: 35%; HepG2 viability: 19%; ATXN2 expr inh: 6%; S2 tox: inactive; KB-V1 MDR tox: inconclusive

How did C=CCC[C@@H](Cc1ccc(F)cc1)C(=O)OC[C@H]1CCCN1C(=O)[C@@H](CC=C)CC(=O)N[C@H](CO)Cc1ccccc1 do in these assays?
KB-3-1 tox: inactive; TGFb inhibitor: inconclusive; HepG2 viability: -20%; ATXN2 expr inh: inconclusive; S2 tox: inconclusive; KB-V1 MDR tox: inactive

Results for Cc1ccc(C(=O)N/N=C/c2ccc([N+](=O)[O-])s2)cc1 ?
KB-3-1 tox: inactive; TGFb inhibitor: inconclusive; HepG2 viability: -29%; ATXN2 expr inh: 2.2µM*; S2 tox: inactive; KB-V1 MDR tox: inconclusive

Results for Cc1cc(=O)c2cc(C(=O)Nc3ccc(C)c(C)c3)ccc2[nH]1 ?
KB-3-1 tox: inactive; TGFb inhibitor: 1%; HepG2 viability: 11%; ATXN2 expr inh: -7%; S2 tox: inactive; KB-V1 MDR tox: inconclusive

What do the screens show for `CCC(CC)NC(=O)CON=C1c2ccccc2-c2ccccc21`?
KB-3-1 tox: inactive; TGFb inhibitor: -11%; HepG2 viability: 1%; ATXN2 expr inh: inconclusive; S2 tox: inactive; KB-V1 MDR tox: 23µM*

What do the screens show for `Cc1cccc(CNC(=O)C(=O)Nc2ccccc2C)c1`?
KB-3-1 tox: inactive; TGFb inhibitor: 16%; HepG2 viability: 0%; ATXN2 expr inh: 4%; S2 tox: inactive; KB-V1 MDR tox: inactive

How did COc1cc(/C=C2\CC/C(=C\c3cc(OC)c(OC)c(OC)c3)C2=O)cc(OC)c1OC do in these assays?
KB-3-1 tox: inactive; TGFb inhibitor: inconclusive; HepG2 viability: 8%; ATXN2 expr inh: -33%; S2 tox: inactive; KB-V1 MDR tox: inactive

Results for Cc1ccc(N(C)S(=O)(=O)c2cccc(C(=O)N(C)Cc3cnn(-c4ccccc4)c3)c2)cc1 ?
KB-3-1 tox: inactive; TGFb inhibitor: inconclusive; HepG2 viability: 10%; ATXN2 expr inh: -20%; S2 tox: inconclusive; KB-V1 MDR tox: 5.8µM*

Results for CCCCc1c(-c2ccccc2OC)ncn1CCc1ccc(Cl)cc1 ?
KB-3-1 tox: inconclusive; ATXN2 expr inh: inconclusive; S2 tox: inconclusive; KB-V1 MDR tox: 12µM*

What do the screens show for `Cc1ccccc1Oc1nc(-c2ccccn2)nc2ccccc12`?
KB-3-1 tox: inactive; TGFb inhibitor: inconclusive; HepG2 viability: -29%; ATXN2 expr inh: inconclusive; S2 tox: inconclusive; KB-V1 MDR tox: 9.2µM*
